# Source: PubChem BioAssay (NCI)
# About 83,000 compounds went through this panel and 20% of them were active in at least one assay; those are over-represented in the sample as a whole.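 Plates (96-well) were seeded with cells, treated with compound at one concentration, and incubated for 48 hours before percent growth was determined.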 Values without a mark were called inactive. The source made the active and inactive calls. The calls were made as follows: active = growth percent below 10; inactive = the rest.
# Test system: A549/ATCC NSCLC
# Test: NCI-60 one-dose screen, 48 h (100 = growth as untreated, 0 = no growth, -100 = all killed)
# Settings: 10 µM unless noted
row,SMILES,growth
1,CC(=O)Nc1ccc2c(c1)Cc1c(F)cccc1-2,92%
2,COc1ccc(-c2cncnc2N)cc1OC,97.5%
3,CN(C)c1ccc2cc(-c3ccc(Cl)c(Cl)c3)c(N)nc2c1,32.9%
4,O=C(Nc1ccccn1)[C@H](O)[C@@H](O)C(=O)N1CCOCC1,99.6%
5,O=C(NC(=S)Nc1ccc(-c2nc3ccccc3[nH]2)cc1)c1ccc2ccccc2c1,26.3%
6,CCCCCCN(CCCCCC)CC(O)c1cccc2ccc(Cl)cc12 (stereo unspecified),67.2%
7,Cc1ccc(S(=O)(=O)N(CC[C@@H]2C[C@H]2c2cc3ccccc3o2)C(=O)NC2CCCCC2)cc1,101%
8,Clc1ccc2[nH]c3c(NCCCN4CCOCC4)ncnc3c2c1,80.1%
9,Fc1ccc(Nc2ccc3cc(OCCCN4CCOCC4)ccc3n2)cc1F,42.9%
10,CNC(=O)NCC1OC(n2cnc3c(NC(=O)Nc4ccccc4)ncnc32)C2OC(C)(C)OC12 (stereo unspecified),103%
11,CCN(CC)CCOC(=O)Nc1ccccc1Cl,98.7%
12,N=C(N)c1ccc(-c2ccc(-c3ccc(Cl)c(Cl)c3)o2)cc1,-6.23% (active)
13,Cc1[nH]c(-c2nc3ccccc3[nH]2)c(C)c1C(=O)N1CCc2sccc2C1,93%
14,CC(C)(C)c1ccc(C(=O)Nc2sc3c(c2C(N)=O)CCC(=O)C3)cc1,15.1%
15,Cc1nc(Nc2ccccn2)sc1C(=O)/C=C/c1ccc(Br)cc1,86.2%
16,C/C(=N\NC(=O)Cn1c(-c2ccc(S(C)(=O)=O)cc2)nc2cc(Cl)ccc21)c1ccc(Cl)cc1,66.7%
